Source: PubChem BioAssay (National Center for Advancing Translational Sciences (NCATS))
IL1B secr inh: inhibitors of inflammasome signaling (IL-1 beta secretion); THP-1 LPS/ATP IL-1B secretion, AlphaLISA, 16 h; active compounds read low; activity change, % at 57.5 µM; 360,000 tested, 4.7% active; in the data active = activity change below about -50%; inconclusive = mostly about -30% to -49%; also: % is scaled to controls: 0 for no effect and ±100 for the full control effect
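THP-1 cells pretreated 1 hr with compounds (up to 57.5 uM final), then stimulated with LPS (250 ng/mL final) plus ATP (1.25 mM final); secreted IL-1B measured by AlphaLISA after 16 hr, decreased signal indicating inhibition.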
KB-V1 MDR tox: KB-V1 MDR subline cytotoxicity; AID 1347076; 400,000 tested, 3.4% active; Potency, µM (highest dose often 46.1 µM), most hits filed as cytotoxic; KB-V1 MDR cells viability, CellTiter-Glo, 72 h; also: potency is read from the fitted curve at half-maximal effect; % is scaled to controls: 0 for no effect and ±100 for the full control effect; nearly all actives have a fitted effect of over 60% in size
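Drug-selected KB-V1 cells, grown in DMEM lacking phenol red with 10% FBS, receive compound titrations; after three days at 37 degrees C, surviving cell ATP is quantified by CellTiter-Glo luminescence and responses normalized and curve-fitted.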
MCF10A rereplic: DNA re-replication induction in MCF 10a cells | Potency, µM (top dose mostly 46.1 µM), for the others: at the top dose activity, positive = re-replication, most hits filed as activators | AID 624296 | MCF 10A DNA re-replication, Hoechst nuclear intensity, 48 h | 350,000 tested, 2.9% active; also: potency is read from the fitted curve at half-maximal effect; % of control where 0% means no effect; nearly all actives have a fitted effect of over 50% in size
SW480 rerep: induces DNA re-replication in SW480 colon adenocarcinoma cells | Potency, µM (doses to about 46.1 µM), for the others: top-dose re-replication activation, actives largely listed as activators | AID 624297 | 340,000 tested, 1.8% active | SW480 DNA re-replication, Hoechst DNA content imaging, 48 h; also: potency is read from the fitted curve at half-maximal effect; % of control where 0% means no effect; nearly all actives have a fitted effect of over 55% in size
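Hoechst fluorescence of nuclei (405 nm excitation, 500-530 nm emission) measured by plate-scanning imager after 48 hr compound exposure at 37 C; re-replication scored as increased number of nuclei with elevated intensity.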
KB-3-1 cytotox: KB-3-1 parental cell cytotoxicity. Potency, µM (titrated, usually from 46.1 µM), hits mostly cytotoxic. 400,000 tested, 1.4% active. KB-3-1 viability, CellTiter-Glo ATP luminescence, 72 h; also: potency is read from the fitted curve at half-maximal effect; % is scaled to controls: 0 for no effect and ±100 for the full control effect; nearly all actives have a fitted effect of over 60% in size
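Parental KB-3-1 adenocarcinoma cells in phenol-red-free DMEM with 10% FBS were pin-treated with compounds at several concentrations, incubated 72 h at 37 °C, and viability read by CellTiter-Glo luminescence; concentration-effect curves were fitted after normalization.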
Starred values were filed as active, the others as inactive; i = inactive; ? = inconclusive; . = not tested or not shown. Compounds with a hit are over-represented: about 9.9% of the library has one in this group of screens. Unless noted, calls follow the shape of the dose curve; as a rule, active = well fitted curve in the direction sought with a large enough effect; inconclusive = small, poorly fitted or top-dose-only effect, or another doubt; inactive = no such curve, though single readings can be large; an effect the other way counts as inactive or inconclusive.

SMILES | IL1B secr inh | KB-V1 MDR tox | MCF10A rereplic | SW480 rerep | KB-3-1 cytotox
O=C1c2cccc(OCC(=O)N3N=C(c4cccs4)CC3c3ccc(F)cc3)c2CCN1Cc1cccnc1 (stereo unspecified) | -6.2 | 20.6µM* | ? | . | i
COc1ccccc1NC(=O)N(C)C[C@@H]1OCc2cnnn2CCCC(=O)N([C@@H](C)CO)C[C@H]1C | 12.8 | i | . | . | i
COC(=O)c1ccc(COc2ccccc2/C=C/C(=O)c2ccc(OCC(=O)O)cc2)cc1 | -93.5* | i | ? | ? | i
COC(=O)c1sc(N/N=C/c2ccc(C(C)C)cc2)nc1C | -64.0* | i | 14.6µM* | ? | i
Cc1ccc(NC(=O)CSc2nnc(-c3ccccn3)n2N)c(Br)c1 | -14.0 | i | -3.4% | 14.6% | i
CCOc1cccc(/C=N/Nc2nc(N3CCCC3)nc(N3CCCC3)n2)c1O | -107.9* | ? | 2.8% | -3.4% | i
CCn1c(-c2ccc(C)cc2)nn(CC(=O)NCCc2ccccc2)c1=S | -11.9 | ? | ? | 6.1% | ?
CCc1ccc(C(=O)NN(C(=O)c2ccc(CC)cc2)C(C)(C)C)cc1 | 0.0 | 7.31µM* | -46.0% | ? | ?
O=C(NCc1ccccc1)c1ccc(C(=O)NCc2ccccc2)cc1 | 0.0 | i | -2.1% | -5.3% | i
COc1ccc(N2CCN(C(=O)c3ccc(OCc4c(C)noc4C)c(OC)c3)CC2)cc1 | -1.1 | 11.6µM* | -0.3% | 0.0% | i
CCCCn1c(NCc2cc(Cl)ccc2O)nc2ccccc21 | . | 13µM* | . | . | ?
Cc1ccc(CNc2nc(N)c([N+](=O)[O-])c(NCc3ccccc3)n2)cc1 | 12.3 | i | ? | -1.9% | i
CCCSCCCNC(=O)C1CCN(c2nc3ccccc3nc2C(F)(F)F)CC1 | . | i | . | . | i
CCOc1cc(NC(=S)NCC2CCCO2)c(OCC)cc1NC(=O)CC(C)C (stereo unspecified) | 29.9 | i | 3.0% | -1.2% | i
CCOC(=O)C1C(C(=O)Nc2cccc(C(F)(F)F)c2)C1C(=O)NC(C)C (stereo unspecified) | 22.4 | i | -16.4% | -6.7% | i
CC(C)NC(=O)C1(C)CCCCN1Cc1ccc(OCc2ccccc2)cc1 (stereo unspecified) | 1.7 | ? | . | . | 16.4µM*
O=C(c1cccnc1)N1N=C(c2cccs2)CC1c1ccc(F)cc1 (stereo unspecified) | 7.7 | ? | -1.2% | -1.4% | i
Brc1ccc(-c2nnc3c4ccccc4nc(N4CCOCC4)n23)cc1 | 0.0 | 2.59µM* | 3.1% | -13.6% | i
C=C1C2=C(C(=O)N1OC)[C@@H](O)[C@@](C)(O)[C@@H](CCCCC)O2 | -83.4* | i | . | . | 18.4µM*
CCOc1ccc(S(=O)(=O)N2CCC(C(=O)N3CCCCCC3)CC2)cc1Cl | -23.8 | ? | 0.8% | 15.9% | i
O=C(CCSc1ccccc1)Nc1ncccn1 | 18.2 | i | 20.6µM* | 23.0% | i
O=C(/C=C/c1ccc(-c2ccc(F)cc2)o1)N1CCCC1 | -75.4* | i | 5.9% | 7.0% | i
CSc1nc(N(C)NC(=O)c2ccccc2)c2ccccc2n1 | 40.8 | 1.16µM* | 1.64µM* | ? | 1.03µM*
CCOC(=O)N1CCN(C(=O)CSCC(=O)Nc2nc(-c3ccc(OC)cc3)cs2)CC1 | -13.5 | 20.6µM* | ? | 8.9% | ?
CCOc1cc(CNCCCN2CCOCC2)cc(Br)c1OCc1ccccc1Cl | -101.3* | ? | ? | ? | ?
SMILES | IL1B secr inh | KB-V1 MDR tox | MCF10A rereplic | SW480 rerep | KB-3-1 cytotox
Cc1ccc2nc(Cl)c3cc(C(=O)N(C)C4CCCCC4)sc3c2c1 | . | i | . | . | i
CC1CCN(S(=O)(=O)c2ccc3c(c2)N(CC(=O)NCCN2C(C)CCCC2C)C(=O)CS3)CC1 (stereo unspecified) | -15.1 | ? | 0.5% | -0.1% | i
Cc1[nH]c(-c2ccc(F)cc2)cc1C(=O)N1CCN(c2ccccc2)CC1 | -55.7* | i | ? | -3.2% | i
Cc1onc(-c2ccccc2Cl)c1C(=O)N1CCCCC1 | 12.7 | i | -1.7% | -62.7% | i
Cc1nnc(-c2cccc(Br)c2)c2cn(-c3cccc(Br)c3)nc12 | 0.0 | 9.2µM* | ? | -4.7% | ?
COc1ccccc1N1CCN(S(=O)(=O)CCNC(=O)c2ccco2)CC1 | 1.9 | i | . | . | i
COc1cc([N+](=O)[O-])cc2sc(NC(=O)c3c(F)cccc3F)nc12 | 2.3 | i | 0.731µM* | -0.1% | i
CC(C)Cc1nc2oc3c(Cl)ncnc3c2c2c1CCC2 | -101.8* | i | ? | 4.11µM* | i
Cn1nc(C(=O)NC2CCCN(Cc3ccccc3F)C2)c2ccccc2c1=O (stereo unspecified) | i | ? | 6.0% | -21.7% | i
CN1CCCC1CCOC(C)(c1ccccc1)c1ccc(Cl)cc1 (stereo unspecified) | ? | ? | 13.5% | 7.08µM* | i
O=C(Cn1ncc(Cl)c(Cl)c1=O)c1ccc2c(c1)OCCO2 | -99.3* | 20.6µM* | 2.91µM* | ? | ?
CCCn1c(/C=N/Nc2nc3ccccc3[nH]2)nc2ccccc21 | -52.0* | ? | ? | . | i
CCOC(=O)c1c(NC(=O)CSc2nnc(-c3c[nH]c4ccccc34)n2CCOC)sc2c1CCCC2 | -18.0 | i | 15.0% | ? | 18.4µM*
CC(=O)c1cccc(NS(=O)(=O)c2cc(-c3onc(C)c3C)ccc2C)c1 | . | ? | . | . | 14.6µM*
CC(C)N1CC2=C(OC(N)=C(C#N)C2c2cccnc2)/C(=C/c2cccnc2)C1 (stereo unspecified) | 0.0 | i | 9.0% | -1.9% | i
CC(=O)Nc1ncc(N=Nc2cccc(C(F)(F)F)c2)s1 | -5.8 | i | 10.3% | 0.4% | i
COC(=O)c1ccc(CNC(=O)c2ccc(S(=O)(=O)N3CCCC(C)C3)cc2)cc1 (stereo unspecified) | 8.4 | 16.4µM* | -1.1% | -5.0% | i
COc1cc(CNC2CCCC2)c(Br)cc1OC1CCCC1 | ? | ? | 13.5% | 25.2% | i
O=C(/C(=C/O)N=Nc1ccc(Cl)cc1)c1ccncc1 | -6.9 | i | ? | ? | 13µM*
COc1ccc(-c2nnc(SCC(=O)Oc3cccc(C)c3C)o2)cc1 | . | i | . | . | i
O=C(C[n+]1ccc2ccccc2c1)Nc1cc(C(F)(F)F)ccc1Cl | -58.4* | i | -2.6% | ? | i
O=C(Nc1ccc(Cl)cc1)Nc1ccc2c(c1)N1CCN=C1S2 | -65.6* | ? | ? | 9.0% | i
Cc1ccc(C)c(N2CCN(C(=S)Nc3ccc4nc(N5CCN(C)CC5)cc(C)c4c3)CC2)c1 | 21.6 | i | ? | -14.0% | ?
N#Cc1ccc2[nH]c(CO)c(-c3ccccc3)c2c1 | 0.0 | i | 6.8% | -1.8% | i
C=CCN(Cc1nc(-c2ccc(OC)cc2)no1)C(=O)c1ccc2c(c1)OCO2 | 14.3 | 20.6µM* | 17.5% | -0.1% | i
CCCc1cc(=O)[nH]c(SCC(=O)c2cc(C)n(CC(F)(F)F)c2C)n1 | 59.2 | 16.4µM* | 20.9% | -4.8% | i
